Compounds without any hit were thinned out: in the full panel of roughly 83,000, 20% have a hit.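 48-hour exposure, single concentration, 96-well plates; percent growth endpoint where 0 means no net growth. Active: below 10.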 Unmarked numbers belong to inactive results. The source made the active and inactive calls.
Experiments:
Assay in all cases: NCI-60 one-dose screen, 48 h (100 = growth as untreated, 0 = no growth, -100 = all killed)
Settings in all cases: 10 µM unless noted
[1] = system: SR leukemia
[2] = system: RPMI-8226 leukemia
[3] = system: OVCAR-8 ovarian
[4] = system: OVCAR-5 ovarian
[5] = system: OVCAR-4 ovarian
[6] = system: SK-OV-3 ovarian
[7] = system: IGROV1 ovarian
[8] = system: OVCAR-3 ovarian
[9] = system: HS 578T breast
[10] = system: NCI/ADR-RES ovarian

Row | SMILES | growth [1] | growth [2] | growth [3] | growth [4] | growth [5] | growth [6] | growth [7] | growth [8] | growth [9] | growth [10]
1 | C/C(=C\CCc1ccoc1)CC/C=C(\C)CCCN1CCSCC1 | 45.6% | 38.2% | 89.8% | 70.1% | 75.3% | 84.6% | 93.7% | 44.4% | 98.1% | 73.8%
2 | O=C(Nc1ccc2c(c1)C(=O)c1ccccc1-2)c1ccccc1 | 81.7% | 63.5% | 37.8% | 85.9% | 15.9% | 110% | 73.4% | 79.5% | 90.6% | 70.4%
3 | CC(C)N(Cc1ccccc1)c1c(S)ssc1=S | 2.98% (active) | -65.4% (active) | 14.7% | 14.1% | -2.68% (active) | 11.7% | -39.4% (active) | 28.1% | 6.03% (active) | 15.9%
4 | COc1cnc2c(c1)C(=O)c1c-2n(CCCN2CCCC2)c(=O)c2cc(F)ccc12 | -9.13% (active) | -22.8% (active) | -13.3% (active) | 5.78% (active) | 4.61% (active) | -24.6% (active) | 4.37% (active) | -29.1% (active) | 23.8% | -3.22% (active)
5 | CCN1CCN(c2nc(NNC(=O)Cc3ccccc3)nc(N3CCN(C(c4ccccc4)c4ccccc4)CC3)n2)CC1 | -22.3% (active) | 36.6% | 64.4% | 102% | 86.6% | 114% | 64.1% | 46.2% | 96.1% | 90.4%
6 | Oc1c(Cl)cc(Oc2cc(Cl)c(O)c(CN3CCOCC3)c2)cc1CN1CCOCC1 | 80.2% | 91% | 94.8% | 98% | 88.2% | 101% | 92.5% | 94.5% | 93.5% | 84.8%
7 | COc1cnc2c(c1)C(=O)c1c-2n(CCCN2CCC(O)CC2)c(=O)c2cc(F)ccc12 | 0.0108% (active) | -26.2% (active) | -6.45% (active) | -8.07% (active) | -0.215% (active) | -31.6% (active) | 1.69% (active) | -8.34% (active) | 27.7% | 0.114% (active)
8 | Cn1c(=O)c2[nH]c(=S)n(Cc3ccccc3)c2n(C)c1=O | 91.4% | 119% | 111% | 105% | 98.9% | 107% | 108% | 104% | 101% | 99.2%
9 | Oc1c(Cl)cc(Cl)c(Cl)c1Cc1c(O)c(Cl)cc(Cl)c1Cl | 63.9% | 6.95% (active) | 7.43% (active) | 39.4% | 29.5% | 19.1% | 25.1% | 10.8% | -1.24% (active) | 3.82% (active)
10 | CNNc1ncnc2c1cnn2-c1ccc(S(N)(=O)=O)cc1 | 65.6% | 94% | 81.8% | 99.8% | 106% | 115% | 104% | 87.7% | 104% | 87%
11 | C[C@]12CCC(=O)C=C1CCC1C2[C@@H](O)C[C@@]2(C)C1CC[C@]2(O)C(=O)COC(=O)CCC(=O)O (stereo not given in full) | 105% | 63.6% | 95.6% | 99.4% | 102% | 89% | 93.6% | 123% | 138% | 95.7%
12 | Nc1nc(Nc2ccccc2SSc2ccccc2Nc2nc(N)nc(C(Cl)(Cl)Cl)n2)nc(C(Cl)(Cl)Cl)n1 | 14.8% | 36.1% | 47.9% | 82% | 65.3% | 121% | 37% | 64.6% | 73.4% | 48.9%
13 | COc1cc2c(cc1OC)C(CC1(O)CCCCC1)N(S(=O)(=O)c1ccc(C)cc1)CC2 (stereo not given) | -10.4% [100 µM] (active) | 16.7% [100 µM] | 26.8% [100 µM] | 76.2% [100 µM] | 25.4% [100 µM] | 80% [100 µM] | 53.6% [100 µM] | -15.5% [100 µM] (active) | 57.3% [100 µM] | 34.5% [100 µM]
14 | CC(C)OP(=O)(OC(C)C)c1ncc(-c2ccc(C(F)(F)F)cc2)c(NC2CCCCCC2)n1 | -30.3% [33.3 µM] (active) | -40.7% [33.3 µM] (active) | 0.0612% [33.3 µM] (active) | -89.1% [33.3 µM] (active) | 2.6% [33.3 µM] (active) | 8.69% [33.3 µM] (active) | -11.2% [33.3 µM] (active) | -96.8% [33.3 µM] (active) | -30.1% [33.3 µM] (active) | 3.22% [33.3 µM] (active)
15 | COc1cc(/C=C2\CN(S(=O)(=O)c3ccc(C)cc3)C/C(=C\c3cc(CN4CCOCC4)c(O)c(OC)c3)C2=O)cc(CN2CCOCC2)c1O | 4.35% (active) | -24.8% (active) | 2.94% (active) | -26% (active) | 24.8% | 42.6% | -17% (active) | -17.3% (active) | 27.3% | 5.42% (active)
16 | CCOC(=O)C(Br)=P(c1ccccc1)(c1ccccc1)c1ccccc1 | 90.2% | 83.1% | 90.4% | 106% | 106% | 102% | -30.7% (active) | 98% | 119% | 103%
17 | COc1ccc2cc(C3=CC(=O)CCC3)ccc2c1 | 91.8% | 92.6% | 105% | 98.7% | 104% | 120% | 104% | 106% | 116% | 95.6%
18 | CC(C)Sc1nc(Cl)c(C#N)c(-c2ccc(F)cc2)n1 | -25.2% (active) | 78.5% | 97.1% | 99.2% | 107% | 110% | 103% | 128% | 106% | 105%
19 | Nc1nc2c(c(=O)[nH]1)C1(C(=O)Nc3ccccc31)c1c(nc(N)[nH]c1=O)N2 | 111% | 96.2% | 114% | 112% | 102% | 108% | 101% | 103% | 110% | 102%
20 | CCc1nn2c(-c3ccc(Cl)cc3C)c(-c3cc(OC)c(OC)c(OC)c3)nc2s1 | 48.3% | 63.8% | 103% | 92.9% | 54% | 94.5% | 73.1% | 72.6% | 48.5% | 78.3%
21 | N#Cc1ccc(-c2csc(Nc3ccc4nc5n(c(=O)c4c3)CCC5)n2)cc1 | 93.6% | 109% | 106% | 103% | 109% | 176% | 107% | 116% | 115% | 105%
22 | O=C1C(=O)/C(=C/c2ccccc2)CCCCCC/C1=C/c1ccccc1 | -13.5% (active) | -33.5% (active) | 29.9% | 114% | 60.9% | 98.2% | 5% (active) | 21% | 81.4% | 80.1%
23 | c1ccc(CN=C(NCc2ccccc2)NCc2ccccc2)cc1 | 77.4% | 43.5% | 56.4% | 100% | 30.2% | 73.5% | 60.4% | 51.4% | 96.7% | 86%
24 | N#Cc1c(-c2ccccc2)cc(-c2ccccc2)n(CCCCC(=O)O)c1=O | 65.1% | 96.2% | 96% | 98% | 115% | 136% | 102% | 101% | 101% | 80.5%
25 | Cc1ccc(-c2c3c(N)c4c(nc3nc3c2c(C)nn3-c2ccccc2)CCC4)cc1 | 6.66% (active) | 85.6% | 88% | 94.7% | 124% | 96.4% | 96.3% | 102% | 87.9% | 85.7%
26 | O=C(C(=O)c1cc(Br)ccc1O)c1cc(Br)ccc1O | 24.3% | 16.6% | 64.2% | 93.4% | 42.2% | 79.6% | 32.3% | 15.9% | 38.8% | 32.8%
27 | CCCCCCCCCCNCCSS(=O)(=O)O | 52.1% | 98.2% | 65.9% | 103% | 102% | 84.8% | 91.2% | 72.3% | 52.1% | 83.7%

— PubChem BioAssay (NCI)
